An excerpt weighted towards active compounds, which were near 3.8% of everything screened.
ATXN viability – viability counter-screen for ATXN expression inhibitors; Potency, µM (titrated, usually from 56.7 µM), usual class: cytotoxic; S2 cells (HEK-293 line with an ATXN2-luciferase reporter) viability, CellTiter-Fluor protease fluorescence, 24 h; AID 651635; 400,000 compounds, 0.49% hits; note: nearly all actives have a fitted effect of over 40% in size
ATXN2 expr inh – ATXN2 expression inhibition | Potency, µM (top dose mostly 57 µM), for inactives: top-dose activity change, negative = inhibition, usual class: inhibitors | AID 1745845 | 360,000 compounds, 0.72% hits | HEK-293 ATXN2-luciferase reporter, luminescence, 24 h; note: % is set by controls: 0 for no effect and ±100 for the full control effect; nearly all actives have a fitted effect of over 55% in size
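qHTS (up to 57 uM final) was run with 24 h compound exposure of reporter cells at 37 °C. Each well was multiplexed: SteadyGlo luminescence measured ATXN2-luciferase expression after a fluorogenic Gly-Phe-AFC viability readout (25 uM final).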
HepG2 viability – kills HepG2 cells in TGF-b inhibitor counter-screen; AID 588856; Potency, µM (doses to about 46.1 µM), inactives show at the highest dose activity change, negative = cytotoxicity, hits mostly cytotoxic; 410,000 compounds, 0.76% hits; HepG2 CAGA-GFP viability, ATP luminescence, 18 h
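CellTiter-Glo luminescence gave cytotoxicity after 18 hours at 37 degrees C. The cells were HepG2 CAGA-GFP in 1% FBS DMEM, stimulated with 500 pg/mL TGF-beta after compound addition. %Activity was normalised to no-cell wells (complete cell-killing) and DMSO (no toxicity), and curves were fitted and classified.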
Nrf2 inh – blocks Nrf2 signaling; A549 ARE-Fluc reporter, luciferase luminescence, 18-24 h; Potency, µM (series often up to 46 µM), for inactives: at the highest dose activity change, negative = inhibition, actives largely listed as inhibitors; 360,000 compounds, 2.1% hits; note: % is set by controls: 0 for no effect and ±100 for the full control effect; nearly all actives have a fitted effect of over 60% in size
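Quantitative HTS in A549 cells stably bearing an antioxidant response element-firefly luciferase construct. Inhibition of Nrf2-driven transcription was scored by luminescence after 18-24 h of compound exposure at 37 °C.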
A549 viability – counter-screen for Nrf2 inhibitors: cytotoxicity in A549 cells; A549 ARE-Fluc cells, CellTiter-Fluor viability, 18-24 h; AID 504648; Potency, µM (top dose mostly 46 µM), inactives show at the top dose activity change, negative = cytotoxicity, usual class: inhibitors; 390,000 compounds, 0.16% hits; note: % is set by controls: 0 for no effect and ±100 for the full control effect
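Cytotoxicity counterscreen: CellTiter-Fluor fluorescence was measured in A549 ARE_Fluc cells after 18-24 h of compound exposure in a concentration series. The subsequent BugLite luminescent read reports ARE-luciferase activity.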
TGFb SMAD3 inh – TGF-b pathway inhibition. HepG2 CAGA-GFP TGF-b/SMAD3 reporter, GFP fluorescence, 18 h; TGF-beta stimulated, 500 pg/mL final. Potency, µM (highest dose often 46.1 µM), inactives show top-dose activity, negative = inhibition, usual class: inhibitors. 410,000 compounds, 1.2% hits; note: % is set by controls: 0 for no effect and ±100 for the full control effect; nearly all actives have a fitted effect of over 65% in size
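Per well, imaged GFP fluorescence of HEPG2 CAGA-GFP cells gives the signal; cells get compound, then TGF-beta (500 pg/mL final), 18 h at 37 degrees C; %Activity versus -TGF-beta and +DMSO controls.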
* = called active by the depositor; i = inactive; ? = inconclusive; / = not tested or not shown; ! = not confirmed by another sample; [ ] = another dose, or the depositor's remark. Calls come from the whole dose curve; as a rule, active = well fitted curve in the direction sought with a large enough effect; inconclusive = small, poorly fitted or top-dose-only effect, or another doubt; inactive = no such curve, though single readings can be large; an effect the other way counts as inactive or inconclusive. Potency is the fitted concentration of half-maximal effect.

SMILES	ATXN viability	ATXN2 expr inh	HepG2 viability	Nrf2 inh	A549 viability	TGFb SMAD3 inh
O=C(O)C(O)(c1ccc(Cl)cc1)C1(O)CCCC1 (configuration not stated)	i	/	-18.8%	/	/	-5.6%
C[C@H]1CNC(=O)c2c(C(=O)N3CCN(C(=O)OC(C)(C)C)CC3)ncn21	?	?	-8.0%	/	/	0.7%
Cc1ccc(C(=O)Nc2nc3ccccc3[nH]2)cc1	i	3.55µM*	-70.4%	?	0.3%	-20.0%
COC(=O)C1=C(c2ccc(OCc3ccccc3)cc2)C[C@@H]2CC[C@H]1N2C(=O)NCCN1CCOCC1	i	-26.2%	-1.6%	0.7%	1.6%	-17.9%
O=P1(c2ccccc2)Nc2ccccc2N1c1ccccc1 (configuration not stated)	i	44.5%	-0.6%	?	-14.8%	-2.8%
COc1cc(C(=O)NCCSc2c(-c3ccccc3)[nH]c3ccccc23)cc(OC)c1OC	?	?	-13.9%	-13.6%[9.27 µM]	-9.5%	?
O=C(CI)c1ccc(Cl)cc1	/	/	-4.8%	/	/	-1.9%
COC(=O)C1=C(c2ccc(F)cc2OCc2ccccc2)C[C@@H]2CC[C@H]1N2C(=O)NCCOc1ccc(OC)cc1	i	-27.9%	1.6%	23.1µM*	-11.9%	?
CCN1/C(=C\C=C\C2=[N+](CC)c3ccccc3C2(C)C)C(C)(C)c2ccccc21	2.82µM*	?	-62.2%	0.651µM*	5.17µM*	?
Clc1ccc(CO[C@@H](Cn2ccnc2)c2ccc(Cl)cc2Cl)cc1	i	/	/	/	/	/
C1=NCCc2c1[nH]c1ccccc21	i	?	-36.0%	8.3%	3.5%	?
COC(=O)C1=C(c2ccc(-c3ccccc3)c(F)c2)C[C@@H]2CC[C@H]1N2C(=O)NC1CCCCC1	i	-16.2%	-19.1%	18.4µM*	?	-19.6%
COC(=O)C1=C(c2ccc(OCc3ccccc3)cc2)C[C@@H]2CC[C@H]1N2C(=O)NC1CCN(Cc2ccccc2)CC1	11.2µM*	12.6µM*	-75.8%	20.6µM*	20.6µM*	?
CCC1(Cc2ccccc2)C(=O)NC(=S)N(C)C1=O (configuration not stated)	i	10.3%	-2.8%	11.2%	-1.0%	2.6%
COC(=O)C1=C(c2ccc(-c3ccccc3)c(F)c2)C[C@@H]2CC[C@H]1N2C(=O)NCCCOC(C)C	?	?	-46.3%	16.4µM*	-23.4%	?
OC(COCc1ccc(Cl)cc1)CN1CC=C(c2ccccc2)CC1 (configuration not stated)	?	-20.3%	28.2µM*!	19.2%	4.1%	?
O=C(NC(c1cccnc1)C(F)(F)F)c1cnn(-c2nccc(-c3cccs3)n2)c1C1CC1 (configuration not stated)	i	/	/	/	/	/
COC(=O)C1=C(c2cccc(OCc3ccccc3)c2)C[C@@H]2CC[C@H]1N2C(=O)NCCOc1ccc(OC)cc1	?	-13.5%	2.8%	14.6µM*	-7.2%	-25.4%
Cc1cccc(N2CCN(C(=O)CCS(=O)(=O)c3ccc4c(c3)oc(=O)n4C)CC2)c1C	i	-25.2%	-27.6%	?	3.9%	?
O=[N+]([O-])c1ccc(CN2CC=C(c3ccccc3)CC2)cc1	i	24.5%	1.8%	?	-2.2%	-18.3%
O=c1nc(/C=C/c2ccc(Cl)cc2Cl)cc(C(F)(F)F)[nH]1	i	/	11.2µM*	?	-9.8%	15.8µM*
CCCCC[C@@H]1CCCCC[C@@H](O)C[C@@H](O)[C@H](O)/C=C/C(=O)O1	i	0.6%	/	/	/	/
C[C@@H]1CN([C@@H](C)CO)C(=O)c2c(c3ccccc3n2C)-c2ccccc2CO[C@H]1CN(C)S(=O)(=O)c1ccc(C(F)(F)F)cc1	i	4.1%	-41.3%	/	/	?
O=C(CN1CC=C(c2ccccc2)CC1)Nc1c(Cl)cccc1Cl	?	-11.2%	-1.3%	-12.7%	0.9%	-14.2%
C[N+](C)(C)CC1CCCC(C[N+](C)(C)C)C1=O (configuration not stated)	?	?	-84.4%	0.5%	-3.7%	12.6µM*
SMILES	ATXN viability	ATXN2 expr inh	HepG2 viability	Nrf2 inh	A549 viability	TGFb SMAD3 inh
C/C1=C\[C@@H](C)C/C=C/[C@H]2[C@@H]3O[C@]3(C)[C@@H](C)[C@H]3[C@H](Cc4c[nH]c5ccccc45)NC(=O)[C@]32C(=O)/C=C/C(=O)[C@@H]1O	31.6µM*	?	-98.3%	?	?	2.82µM*
O=C(c1ccco1)N1CCN(C(=O)c2ccc(COc3ccc(Cl)cc3Cl)o2)CC1	i	-14.3%	-24.6%	25.9µM*	-25.1%	3.9%
OC(Cn1c2ccccc2c2ccccc21)C[n+]1cccc2ccccc21 (configuration not stated)	22.4µM*	?	-96.1%	3.0%	1.1%	?
CCCCC[C@@H]1CCCCC[C@H](O)C[C@@H](O)[C@@H](O)/C=C/C(=O)O1	i	0.3%	/	/	/	/
CCCCCSc1cc(OC)c(CCNC)cc1OC	i	-12.1%	10µM*	/	?	?
CCN1C(=O)c2ccccc2Sc2ccc(C(=O)N3CCC4(CC3)OCCO4)cc21	i	-16.1%	-4.9%	?	-4.2%	2.0%
COC(=O)C1=C(c2ccc(-c3ccccc3)c(F)c2)C[C@@H]2CC[C@H]1N2C(=O)NCCc1ccccc1	?	?	-22.0%	?	?	?
COc1ccc(C(=O)C2CCCN(Cc3cnc(C)s3)C2)c(OC)c1 (configuration not stated)	/	-3.6%[11.3 µM]	-16.0%	20.6µM*	-7.1%	-28.4%
COC(=O)C1=C(c2ccc(-c3ccccc3)c(F)c2)C[C@@H]2CC[C@H]1N2C(=O)NCCNC(C)=O	?	-25.6%	-6.0%	-19.6%	-0.5%	-10.9%
C=C(C)CSc1nnc([C@@H](N)Cc2c[nH]c3ccccc23)o1	?	-0.4%	-15.0%	?	0.6%	11.4%
Fc1ccc(C[n+]2c(-c3ccccc3)cc(-c3ccccc3)cc2-c2ccccc2)cc1	?	?	-4.7%	18.4µM*	?	?
O=C(C1CCN(S(=O)(=O)c2ccc(Br)s2)CC1)N1CCN(c2cccc(C(F)(F)F)c2)CC1	?	-29.3%	-5.6%	2.91µM*	-10.9%	-0.7%
O=P(NCc1ccccc1)(Oc1ccccc1)Oc1ccccc1	i	-7.9%	-13.3%	?	2.7%	-6.8%
COC(=O)C1=C(c2ccc(F)cc2OCc2ccccc2)C[C@@H]2CC[C@H]1N2C(=O)NCCOc1ccccc1Cl	i	0.0%	-9.5%	?	?	?
